Assay outcomes deposited in PubChem BioAssay by National Center for Advancing Translational Sciences (NCATS).
The list is not random: actives were taken first. Their share in the collection is about 5.5%.
Sfp PPTase inh: inhibitors of Bacillus subtilis Sfp phosphopantetheinyl transferase; AID 1490; Q9F4F7; Biochemical Sfp PPTase activity, qHTS; 310,000 tested, 3.5% active; Potency, µM, without a hit: largest response in the series, negative = inhibition, actives largely listed as inhibitors;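 further: the enzyme is Sfp with the accession as filed and its product quenches rhodamine fluorescence; potency means the concentration at half of the fitted maximal effect; 0% = enzyme reaction without inhibitor and -100% = no enzyme wells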
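Step 1, compound plus 15 nM Sfp-PPTase, 15 min, room temperature. Step 2, add rhodamine-CoA (5 uM) and BHQ-2-YbbR (12.5 uM). Step 3, read 525/598 nm fluorescence at 0 and 30 min.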
ELG1 DNA repair: inhibitors of ELG1-dependent DNA repair in HEK293T cells; HEK293T ELG1-luciferase reporter, luminescence, 16 h; DNA damage induced by 5-fluorouridine; Potency, µM (titrated, usually from 46.1 µM), for the others: at the top dose activity change, negative = inhibition, usual class: inhibitors; 330,000 tested, 2.3% active; further: potency means the concentration at half of the fitted maximal effect; nearly all actives have a fitted effect of over 55% in size
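Cells (2,000 per well) received 5-fluorouridine plus test compound or DMSO and were incubated 16 hr at 37 °C, 5% CO2. Luciferase activity was read by luminescence 30 min after ONE-Glo addition; signal suppression marked inhibition of damage-induced ELG1 function.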
FBPA coupling cs: coupling enzyme interference in Giardia aldolase counter-screen; AID 2472; 290,000 tested, 0.67% active; coupling enzyme system counterscreen, AmpLite Red fluorescence; activity change, negative = inhibition, % at 58.2 µM, hits read low; in the data active means activity change below about -30%
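Compounds tested against the coupling enzymes alone at 57.5 uM final; readout was AmpLite Red fluorescence (525/598 nm) after 20 min at RT.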
Giardia killer: Giardia lamblia killing | Giardia lamblia trophozoite viability | activity change, % at 7.66 µM, hits read low | 340,000 tested, 0.15% active; in the data active means activity change below about -80%; inconclusive means between about -30% and that limit;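 further: parasites exposed to compound for two days anaerobically before the ATP read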
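Viability, read as ATP luminescence: trophozoites at 100 cells/well, compound added, 48 hrs anaerobic at 37 deg C, then 15-30 min room-temperature development before reading.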
An asterisk follows results filed as active; ? = inconclusive; . = no result shown. Unless noted, the call rests on the fitted dose curve; in most records, active means well fitted curve in the direction sought with a large enough effect; inconclusive means small, poorly fitted or top-dose-only effect, or another doubt; inactive means no such curve, though single readings can be large; an effect the other way counts as inactive or inconclusive. Unless noted, on the % scale 0 is the no-effect control and ±100 the full control effect.

SMILES	Sfp PPTase inh	ELG1 DNA repair	FBPA coupling cs	Giardia killer
COc1cccc(N2C(=O)[C@H]3C(C(=O)c4cnccn4)=NN[C@H]3C2=O)c1	79µM*	8%	0	13
CN(C)c1nc(N(C)C)c2cnn(C)c2n1	.	.	.	-3
CCc1sc(C(C2C(=O)CC(C)(C)CC2=O)C2C(=O)CC(C)(C)CC2=O)cc1[N+](=O)[O-]	11µM*	?	11	-2
CC1N(C)c2cccc3cccc(c23)N1C	-11%	-11%	-30	-5
Cc1cccc(-c2n[nH]c(=S)n2Cc2ccccc2)c1	79µM*	-8%	5	-21
Cc1ccc(C)c(N2CCN(c3ncccc3[N+](=O)[O-])CC2)c1	-3%	-15%	-1	-4
CC(NC(=O)CCl)c1ccc(Cl)c(Cl)c1 (stereo not given)	12%	?	4	-7
CCC1(CC)NC(=O)N(CC(=O)OCc2nc3cc(C(=O)OC)ccc3c(=O)[nH]2)C1=O	.	-4%	.	-1
CCOc1ccc(C(=O)Nc2nnc(SCC(=O)NCC3CCCO3)s2)cc1 (stereo not given)	12%	?	4	-94*
O=C(Nc1ccc(F)c(F)c1)c1ccc(F)c(S(=O)(=O)N2CCC3(CC2)OCCO3)c1	-7%	7.3µM*	0	-20
O=C(Nc1cc(S(=O)(=O)N2CCOCC2)ccc1N1CCOCC1)c1ccccc1F	.	?	.	2
O=C(CSc1ccc(Cl)cc1)Nc1ncccn1	-3%	?	0	19
Brc1ccc(CSc2nnc(-c3ccccn3)n2Cc2ccco2)cc1	-25%	-23%	-1	-2
CC(=O)N1CCN(c2ccc(NC(=S)NC(=O)c3ccc(C)c([N+](=O)[O-])c3)cc2)CC1	-23%	21µM*	-1	-11
CCCNC(=S)Nc1ccc(Cl)cc1C	-1%	-5%	2	-15
O=C(NC1CCCCC1)c1cc(-c2ccccc2O)on1	-10%	?	-2	-2
CCn1c(SCC(=O)Nc2ccc3c(c2)OCO3)nnc1C(C)C	18%	0%	-1	-9
Cc1ccc(Cn2ccc(=O)c(OCc3c(Cl)cccc3Cl)c2C)cc1	18µM*	0%	-9	24
COc1ccc(N2C(=O)/C(=C/c3cccs3)NC2=S)cc1	10µM*	21%	2	11
CC1CC=CC2C1C(=O)N(Cc1ccccc1)C2c1ccc(-c2ccc(N(C)C)cc2)cc1F (stereo not given)	-19%	.	-3	1
COc1ccc(-c2nc(CS(=O)CC(=O)NCc3ccc4c(c3)OCO4)c(C)o2)cc1OC (stereo not given)	3%	15µM*	1	4
COc1ccc(NC(=O)CN(C)C(=O)c2ccc(C)c(S(=O)(=O)N3CCCCC3)c2)cc1	.	.	.	-16
COc1ccc(NC(=S)Nc2ccc(S(=O)(=O)N3CCOCC3)cc2)c(OC)c1	-30%	23µM*	2	-7
Cc1ccc(C2CC(C(F)(F)F)n3nc(C(=O)NCc4c(C)nn(C)c4C)c(Cl)c3N2)cc1 (stereo not given)	-1%	12µM*	4	-18
COCCOC(=O)c1[nH]c2c(c1C)C(=O)CC(c1cc(OC)c(OC)c(OC)c1)C2 (stereo not given)	6%	8.2µM*	7	-19
Cc1onc(-c2c(Cl)cccc2Cl)c1C(=O)Nc1nccs1	-5%	23µM*	-1	-2
COc1ccc(S(=O)(=O)N2CCCCCC2)cc1NC(=O)CN(C)Cc1ccc2c(c1)OCO2	.	21µM*	.	-10
CCOc1ccc(NC(=O)C2CCCN(S(C)(=O)=O)C2)cc1 (stereo not given)	7%	3%	-1	-1
Cc1onc(C(=O)Nc2sc3c(c2C#N)CCCC3)c1[N+](=O)[O-]	50µM*	-3%	3	-4
CC(OC(=O)Cn1cnc2ccccc2c1=O)C(=O)NCc1ccccc1 (stereo not given)	.	7%	.	-7
